The values that follow come from PubChem BioAssay.

The nature of assay [1]: StAR promoter reporter inhibitors, counter-screen for LRH-1 inverse agonist project, cell-based, luminescence, high throughput (AID 651611). The note with it: StAR promoter luciferase reporter counterscreen, at 3.6 µM, stronger effect = higher value. In general terms: The purpose of a counterscreen is to sort out artefacts and off-target activity.
The target in assay [2] is Nuclear receptor subfamily 5 group A member 2 (Homo sapiens) (UniProt O00482). In words: LRH-1 (NR5A2) inverse agonists, retest, confirmation, cell-based, luminescence (AID 651613; in the data active = inhibition above about 42%;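 also: HEK293T cells co-transfected with LRH-1 and StAR promoter luciferase reporter; 0% = vehicle wells and 100% = parental cells lacking receptor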). The conditions noted are these: cell-based LRH-1 luciferase reporter, inverse agonism; at 3.6 µM; stronger effect = higher value. (In general: Reporter assays use an easily measured gene product as a stand-in for the process of interest.)

Assay [3] deals with Steroidogenic factor 1 (Homo sapiens) (UniProt Q13285). Put plainly: SF1 (NR5A1) inverse agonists, counter-screen for LRH-1 inverse agonist project, cell-based, luminescence, high throughput (AID 651614; in the data active = inhibition above about 44%;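 also: cells cotransfected with StAR promoter reporter and SF1 expression vector; 0% = vehicle on cells with receptor and 100% = vehicle on cells lacking receptor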). The conditions noted are these: cell-based SF1 luciferase reporter, at 3.6 µM, stronger effect = higher value.
Assay [4] in a line: VP16 transactivation reporter inhibitors, counter-screen for LRH-1 inverse agonist project, cell-based, luminescence, high throughput (AID 651615; in the data active = inhibition above about 33%). The note with it: Gal4-VP16 luciferase reporter cells, at 3.6 µM, stronger effect = higher value.

A number with no mark means an inactive call. Calls of active or inactive are those of the source. Rule as the data show it, unless noted: active = inhibition above about 28%; inactive = the rest.

Steroidogenic factor 1 (Homo sapiens), sequence (Q13285 whole entry, looked up, the tested form may be a part): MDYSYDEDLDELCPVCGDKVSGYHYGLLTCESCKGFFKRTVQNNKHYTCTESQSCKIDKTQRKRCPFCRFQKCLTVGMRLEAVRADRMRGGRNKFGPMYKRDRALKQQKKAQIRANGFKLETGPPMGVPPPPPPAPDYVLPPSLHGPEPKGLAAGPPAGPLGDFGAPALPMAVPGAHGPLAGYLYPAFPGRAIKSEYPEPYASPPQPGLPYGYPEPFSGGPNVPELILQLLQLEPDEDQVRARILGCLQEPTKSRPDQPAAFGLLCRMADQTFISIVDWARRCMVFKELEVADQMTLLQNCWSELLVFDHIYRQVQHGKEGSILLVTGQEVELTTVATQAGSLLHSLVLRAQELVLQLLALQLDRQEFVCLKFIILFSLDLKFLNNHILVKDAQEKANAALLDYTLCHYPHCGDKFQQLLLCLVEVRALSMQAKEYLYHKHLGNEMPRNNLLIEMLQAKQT
Nuclear receptor subfamily 5 group A member 2 (Homo sapiens), sequence (O00482 whole entry, looked up): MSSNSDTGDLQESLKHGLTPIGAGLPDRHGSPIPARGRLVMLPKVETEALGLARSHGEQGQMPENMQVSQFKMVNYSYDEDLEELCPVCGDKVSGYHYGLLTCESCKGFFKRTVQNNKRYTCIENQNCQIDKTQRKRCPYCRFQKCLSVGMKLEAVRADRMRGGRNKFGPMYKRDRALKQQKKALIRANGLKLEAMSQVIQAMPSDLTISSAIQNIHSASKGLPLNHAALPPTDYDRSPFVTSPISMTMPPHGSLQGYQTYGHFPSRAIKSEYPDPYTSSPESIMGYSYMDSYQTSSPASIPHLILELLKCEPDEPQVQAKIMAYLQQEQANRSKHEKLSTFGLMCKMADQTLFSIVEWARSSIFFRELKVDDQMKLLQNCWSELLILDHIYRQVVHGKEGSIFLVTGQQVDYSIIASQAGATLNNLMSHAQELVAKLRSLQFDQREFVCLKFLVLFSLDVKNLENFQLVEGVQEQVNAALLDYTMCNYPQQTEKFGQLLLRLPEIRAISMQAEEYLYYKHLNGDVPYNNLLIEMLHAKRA

What is called inhibition is the relative decrease from the control value, in per cent. On to `CC(C)c1ccc(NC(=O)CSc2nc(=O)[nH]c3c2CCCC3)cc1`, for which the inhibition in assay [1] was 16.1%; in assay [2], 58.5% (active); in assay [3] it was 47.3% (active); in assay [4], -10.5%.

For the molecule `O=C(CN1C(=O)NC2(CCCCCC2)C1=O)Nc1ccc([N+](=O)[O-])cc1`, the inhibition in assay [1] is 25.1%; in assay [2], 63.1% (active); in assay [3] it was 59.6% (active); in assay [4], 9.06%.

For the molecule `Cc1cc2ccccn2c1C(=O)c1cccc([N+](=O)[O-])c1`, the inhibition in assay [1] was 10.1%; in assay [2], 44% (active); in assay [3], 42%; in assay [4], -4.87%.

In the case of `COc1ccc(C2=CC(=O)OC3(CCCC3)O2)cc1`, the inhibition in assay [1] is 15%; in assay [2], 60.5% (active); in assay [3] it was 54.5% (active); in assay [4], -0.06%.

For `O=C(Nc1ccccc1C(=O)NC1CC1)c1ccc([N+](=O)[O-])o1`, the inhibition was 22.3% in assay [1], 62.9% (active) in assay [2], 65.1% (active) in assay [3] and -5.35% in assay [4].

Consider `COc1ccc(CC(N)c2csc(Nc3ncccn3)n2)cc1` (stereo unspecified), for which the inhibition in assay [1] is 49.2% (active); in assay [2], 26.2%; in assay [3], 33.1%; in assay [4], 15.5%.

In the case of `COc1ccccc1NC(=O)CN1CCN(CC(=O)Nc2ccc3c(c2)OCO3)CC1`, the inhibition in assay [1] was 7.22%; in assay [2], 54.4% (active); in assay [3], 50.7% (active); in assay [4], 0.21%.

As to `O=C(CN1C(=O)NC2(CCCCC2)C1=O)NCCc1c[nH]c2ccccc12`, the inhibition is 10.1% in assay [1], 47.8% (active) in assay [2], 56.5% (active) in assay [3] and 3.42% in assay [4].

`O=Cc1ccc(N2CCCCCC2)cc1`: the inhibition in assay [1] was 3.14%; in assay [2] it was 57.1% (active); in assay [3], 56% (active); in assay [4], -13.3%.
